43 compounds from PubChem BioAssay (NCATS) can be followed below.

Experiment [1] addresses Aldehyde dehydrogenase, mitochondrial (Homo sapiens) (UniProt P05091). In words: qHTS for Inhibitors of the Aldehyde Dehydrogenase Family (ALDH2) Primary screen (AID 2061308). Also: nearly all actives have a fitted effect of over 55% in size. In general terms: qHTS replaces the single test concentration by a dilution series.
In experiment [2] the target is Retinaldehyde dehydrogenase 3 (Homo sapiens) (UniProt P47895). Description: qHTS for Inhibitors of the Aldehyde Dehydrogenase Family (ALDH1A3) Primary screen (AID 2061315).

Inconclusive results are not listed. Where a call stands in place of a potency, no number is given. Activity calls are given as the source filed them. Calls follow the shape of the dose curve; as a rule, active = well fitted curve in the direction sought with a large enough effect; inconclusive = small, poorly fitted or top-dose-only effect, or another doubt; inactive = no such curve, though single readings can be large; an effect the other way counts as inactive or inconclusive.

With `O=C(c1ccc2c(c1)ncn2-c1ccc(Cl)cc1)N1CCCCC1`, the Potency entry in experiment [1] and in experiment [2] was “inactive” throughout.

Turning to `N#Cc1cccc(-c2noc(-c3ccccc3F)n2)c1`, the Potency result in experiment [1] and in experiment [2] was “inactive” each time.

As to `Oc1ccc(CNc2ccc3ccccc3n2)c2cccnc12`, the Potency result in experiment [1] and in experiment [2] was “inactive” throughout.

For the compound `CNc1nc(C#N)c(-c2cccc3ccccc23)o1`, the Potency result in experiment [1] and in experiment [2] was “inactive” in each case.

As to `O=S1(=O)N=C(Oc2ccc(C(F)(F)F)cc2)c2ccccc21`, the Potency result in experiment [1] and in experiment [2] was “inactive” in each case.

`NC(=O)C1CCN(c2nc(-c3ccc(OCc4ccccc4)cc3)cs2)CC1`: the Potency entry in experiment [1] and in experiment [2] was “inactive” throughout.

As for `CC1CCC2(C1)N=C(Nc1nc3ccccc3o1)NC1=C2C(=O)CCC1` (stereo unspecified), the Potency result in experiment [1] and in experiment [2] was “inactive” in each case.

For `CC[C@@H]1C[C@]1(NC(=O)[C@@H]1C[C@@H]2CN1C(=O)[C@H](C(C)(C)C)NC(=O)OCC(C)(C)CCCCc1cccc3c1CN(C3)C(=O)O2)C(=O)NS(=O)(=O)C1CC1`, the Potency entry in experiment [1] and in experiment [2] was “inactive” each time.

With `CC(=O)O[C@@H]1c2c3c(cc(O)c2C(=O)O[C@@H]1C)O[C@@]1(C)[C@@H](O)C[C@H]2C(C)(C)C(=O)C=C[C@]2(C)[C@@H]1C3`, the Potency entry in experiment [1] and in experiment [2] was “inactive” throughout.

Take `FC(F)(F)c1cccc(Nc2ccc(CNc3nc(-c4ccccc4C(F)(F)F)nc4ccccc34)cc2)c1`: the Potency entry in experiment [1] and in experiment [2] was “inactive” each time.

Turning to `Cc1ccc(S(=O)(=O)Nc2ccccc2C(=O)Nc2nc(-c3ccc(Cl)cc3)cs2)cc1`, the Potency entry in experiment [1] and in experiment [2] was “inactive” each time.

`O=S(=O)(c1ccc(F)cc1)N1CCN(S(=O)(=O)c2ccc3c(c2)OCCO3)CC1`: the Potency entry in experiment [1] and in experiment [2] was “inactive” in each case.

As for `O=[S+]([O-])(Nc1ccc(N2CCNCC2)cc1)c1ccc(NCc2ccc(Cl)cc2O)cc1`, the Potency entry in experiment [1] and in experiment [2] was “inactive” in each case.

In the case of `Cc1cc2c(s1)c1cnn(Cc3ccc(F)c(F)c3F)c(=O)c1n2C`, the Potency result in experiment [1] and in experiment [2] was “inactive” each time.

For `CC(C)(C#CCSc1nnc(-c2cccc3ccccc23)o1)OC(=O)c1ccc(F)cc1`, the Potency entry in experiment [1] and in experiment [2] was “inactive” each time.

For `Cc1ccc(S(=O)(=O)Nc2cc(C(=O)Nc3nc(-c4ccccc4)cs3)ccn2)cc1`, the Potency entry in experiment [1] and in experiment [2] was “inactive” in each case.

As for `COC(=O)[C@@H]1C2CC3c4[nH]c5ccccc5c4CCN3CC2CC[C@@H]1O` (stereo partly specified), the Potency entry in experiment [1] and in experiment [2] was “inactive” each time.

For `O=C(NCCCc1cnc[nH]1)NCCCN(Cc1ccc(Cl)c(Cl)c1)c1ccc(Br)cn1`, the Potency result in experiment [1] and in experiment [2] was “inactive” each time.

`Cn1nnnc1Sc1ncnc2scc(-c3cccc(C(F)(F)F)c3)c12`: the Potency result in experiment [1] and in experiment [2] was “inactive” throughout.

In the case of `CCCn1c(-c2ccc(F)cc2)nc2c(NCC3CCCN3CC)nc(C)nc21` (stereo unspecified), the Potency result in experiment [1] and in experiment [2] was “inactive” each time.

`O=C(Nc1ncc(Cc2ccc(C(F)(F)F)cc2)s1)c1cnc(-c2ccccc2)[nH]1`: the Potency entry in experiment [1] and in experiment [2] was “inactive” each time.

As to `CCCn1c(C)nc2c(N3CCCN(Cc4ccccc4)CC3)nc(C)nc21`, the Potency entry in experiment [1] and in experiment [2] was “inactive” each time.

With `Cc1cc(NS(=O)(=O)c2ccc(NC(=O)Cc3ccc(Cl)cc3)cc2)no1`, the Potency result in experiment [1] and in experiment [2] was “inactive” each time.

`N#Cc1cc(NC(=O)Nc2nnc(-c3ccncc3)s2)ccc1Br`: the Potency entry in experiment [1] and in experiment [2] was “inactive” in each case.

As for `Cc1csc(CNc2ncnc3ccc(-c4cccnc4)cc23)c1`, the Potency entry in experiment [1] and in experiment [2] was “inactive” throughout.

On to `O=C(OCc1c(-c2ccccc2)no[n+]1[O-])c1ccccc1`, for which the Potency entry in experiment [1] and in experiment [2] was “inactive” throughout.

Consider `COC(=O)c1ccc(Cn2ncc3c4sc(C)cc4n(C)c3c2=O)cc1`, for which the Potency entry in experiment [1] and in experiment [2] was “inactive” throughout.

With `CC(=O)NCc1cc(Cl)c2cccnc2c1O`, the Potency entry in experiment [1] and in experiment [2] was “inactive” each time.

Consider `Cc1nnc(-c2cnn(C)c2N)n1CCCc1ccccn1`, for which the Potency entry in experiment [1] and in experiment [2] was “inactive” in each case.

For the compound `COc1cc(O)c(C(CC(=O)N2CCC(Cc3ccccc3)CC2)c2ccc(C)cc2)c(OC)c1` (stereo unspecified), the Potency result in experiment [1] and in experiment [2] was “inactive” each time.

For `CC1=C(C(=O)N(C)C)C(c2ccccc2Br)N=C(Nc2nc3ccccc3o2)N1` (stereo unspecified), the Potency result in experiment [1] and in experiment [2] was “inactive” each time.

Turning to `O=S(=O)(c1ccc2c(c1)OCCO2)N1CCN(S(=O)(=O)c2ccccc2OC(F)(F)F)CC1`, the Potency entry in experiment [1] and in experiment [2] was “inactive” each time.

`CC(C)C1CCC(C(=O)Nc2ccc(S(=O)(=O)Nc3nccs3)cc2)CC1` (stereo unspecified): the Potency entry in experiment [1] and in experiment [2] was “inactive” throughout.

As to `Cc1cc(C)nc(NC(=S)N2CCN(c3cccc(Cl)c3Cl)CC2)c1`, the Potency entry in experiment [1] and in experiment [2] was “inactive” each time.

Consider `CN(C)c1ccc(CNc2nc(-c3ccccc3C(F)(F)F)nc3ccccc23)cc1`, for which the Potency result in experiment [1] and in experiment [2] was “inactive” each time.

With `COc1cc(F)c(S(=O)(=O)N2CCN(S(=O)(=O)c3ccc(N)cc3)CC2)c(F)c1`, the Potency result in experiment [1] and in experiment [2] was “inactive” in each case.

For the compound `OCc1ccnc(NC(=S)N2CCN(c3cccc(C(F)(F)F)c3)CC2)c1`, the Potency result in experiment [1] and in experiment [2] was “inactive” throughout.

For `COc1ccc(C[C@H](N)C(=O)N[C@@H]2[C@H](O)[C@H](n3cnc4c(N(C)C)ncnc43)O[C@@H]2CO)cc1`, the Potency entry in experiment [1] and in experiment [2] was “inactive” in each case.

On to `Cc1cc(C2N=C(Nc3nc4ccccc4o3)NC3=C2C(=O)CCC3)n[nH]1` (stereo unspecified), for which the Potency entry in experiment [1] and in experiment [2] was “inactive” in each case.

In the case of `CCN(CC)CCCn1c(-c2ccccc2)nc2c(N(CCOC)CCOC)nc(C)nc21`, the Potency entry in experiment [1] and in experiment [2] was “inactive” in each case.

For `CC(C)Oc1ccc(CCNC(=O)c2cc3sccc3n2Cc2ccccc2)cc1OC(C)C`, the Potency result in experiment [1] and in experiment [2] was “inactive” in each case.

For the compound `Cc1ccc(NS(=O)(=O)c2cc3c(cc2F)NC(=O)CC3)cc1C`, the Potency entry in experiment [1] and in experiment [2] was “inactive” throughout.

Regarding `Cc1cc(NS(=O)(=O)c2ccc(NC(=O)Cc3ccc(C)c(F)c3)cc2)no1`, the Potency result in experiment [1] and in experiment [2] was “inactive” throughout.
